Screening data as filed in PubChem BioAssay.
Most compounds without a hit are left out; they make up all but 3.5% or so of the library.
Anthrax LF inh2: blocks Bacillus anthracis lethal factor protease; multiplex microsphere protease cleavage assay, LF; 360,000 tested, 0.12% active; AID 588501; inhibition, % at 10 µM
Target sequence (P15917 whole entry, looked up): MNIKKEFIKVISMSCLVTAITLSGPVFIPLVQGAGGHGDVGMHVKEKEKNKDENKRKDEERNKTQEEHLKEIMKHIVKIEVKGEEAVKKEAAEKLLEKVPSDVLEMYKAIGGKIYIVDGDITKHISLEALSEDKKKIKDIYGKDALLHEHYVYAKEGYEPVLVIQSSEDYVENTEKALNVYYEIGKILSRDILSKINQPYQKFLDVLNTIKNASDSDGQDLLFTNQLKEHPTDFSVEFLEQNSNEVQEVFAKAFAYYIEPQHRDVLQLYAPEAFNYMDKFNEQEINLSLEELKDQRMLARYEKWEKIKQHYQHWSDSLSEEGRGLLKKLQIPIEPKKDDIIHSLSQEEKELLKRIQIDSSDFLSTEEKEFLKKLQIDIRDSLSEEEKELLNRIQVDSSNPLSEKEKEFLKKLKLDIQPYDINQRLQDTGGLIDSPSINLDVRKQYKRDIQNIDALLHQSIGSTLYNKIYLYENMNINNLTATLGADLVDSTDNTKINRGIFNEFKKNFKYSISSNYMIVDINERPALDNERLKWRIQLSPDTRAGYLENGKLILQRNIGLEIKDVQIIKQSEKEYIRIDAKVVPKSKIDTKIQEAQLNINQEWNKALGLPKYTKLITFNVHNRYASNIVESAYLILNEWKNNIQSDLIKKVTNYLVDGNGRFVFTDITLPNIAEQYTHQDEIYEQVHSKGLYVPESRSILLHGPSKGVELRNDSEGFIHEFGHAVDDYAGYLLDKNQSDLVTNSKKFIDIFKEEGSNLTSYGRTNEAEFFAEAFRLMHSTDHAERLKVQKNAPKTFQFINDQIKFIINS
BoNT F protease: blocks Botulinum neurotoxin F light chain protease; Multiplex microsphere protease cleavage assay, flow cytometry; inhibition, % at 10 µM; 360,000 tested, 0.22% active; in the data active = inhibition above about 35%, passing the limit was not always enough; inconclusive = no clear call, values can overlap the other calls
BoNT-A LC inh2: BoNT A light chain protease inhibition; AID 588499; multiplex microsphere protease substrate cleavage, flow cytometry; 360,000 tested, 0.17% active; inhibition, % at 10 µM
Autofluor counter: flagged as autofluorescent in microsphere protease counterscreen; fluorescence intensity (no concentration beside the values); compound autofluorescence counterscreen, microsphere flow cytometry; hits give high values; 360,000 tested, 3.1% active; in the data active = fluorescence intensity above about 16000; inconclusive = no clear call, values can overlap the other calls
A number is an active result. Cut-off read from the data, not from the text of the source, unless noted: active = inhibition above about 30%; inconclusive = no clear call, values can overlap the other calls; inactive = below that.

Screening COc1ccc(NC(=O)Cn2cccc2)cc1Cl returned Anthrax LF inh2 inactive, BoNT F protease inactive, BoNT-A LC inh2 inactive and Autofluor counter 22292.
COc1cccc(NC(=O)c2cccc(C(=O)Nc3cccc(OC)c3)n2)c1 was read as Anthrax LF inh2 inactive, BoNT F protease inactive, BoNT-A LC inh2 inactive and Autofluor counter inactive.
Screening COc1cc2c(cc1OC)C(C)N(C(=O)C(NC(=O)c1ccccc1)C(C)C)CC2 (stereo not drawn) returned Anthrax LF inh2 inactive, BoNT F protease inactive, BoNT-A LC inh2 inactive and Autofluor counter inactive.
`Cc1cc(C)c2cc(C(=O)N3CCN(c4ncccc4C(F)(F)F)CC3)[nH]c2c1` gave Anthrax LF inh2 inactive, BoNT F protease inactive, BoNT-A LC inh2 inactive and Autofluor counter inactive.
For O=C(Cn1c(-c2ccccc2)noc1=O)Nc1ccc(N2CCCCCC2)cc1 the results were Anthrax LF inh2 inactive, BoNT F protease inactive, BoNT-A LC inh2 inactive and Autofluor counter 25078.
Cc1cc2c(c(=O)n1CCc1ccccc1)C(c1ccco1)C(C#N)=C(N)O2 (stereo not drawn) was read as Anthrax LF inh2 inactive, BoNT F protease inactive, BoNT-A LC inh2 inactive and Autofluor counter 23680.
For COc1ccc(CSc2nnc(Cc3sc(-c4ccccc4)nc3-c3ccccc3)o2)cc1 the results were Anthrax LF inh2 inactive, BoNT F protease inactive, BoNT-A LC inh2 inactive and Autofluor counter inactive.
For CCOc1cc(CNCc2ccncc2)cc(Br)c1OCc1ccc(F)cc1 the results were Anthrax LF inh2 inactive, BoNT F protease inactive, BoNT-A LC inh2 inactive and Autofluor counter 20403.
Screening CC1CCCC/C1=N\NC(=S)Nc1ccccc1 (stereo not drawn) returned Anthrax LF inh2 inactive, BoNT F protease inactive, BoNT-A LC inh2 inactive and Autofluor counter inactive.
Screening CCOC(=O)C1=C(C)N(C)C(C)=C(C(=O)OCC)C1c1ccsc1 returned Anthrax LF inh2 inactive, BoNT F protease inactive, BoNT-A LC inh2 inactive and Autofluor counter inactive.
For O=C(c1ccccc1)c1cn(CC(=O)N2CCCC2)c2ccccc12 the results were Anthrax LF inh2 inactive, BoNT F protease inactive, BoNT-A LC inh2 inactive and Autofluor counter inactive.
`CCOC(=O)C1CCCN(C(=O)Cc2c(C(=O)O)[nH]c3ccccc23)C1` (stereo not drawn) gave Anthrax LF inh2 inactive, BoNT F protease inactive, BoNT-A LC inh2 inactive and Autofluor counter 23230.
CCCc1nc(SCC(N)=O)[nH]c(=O)c1CC was read as Anthrax LF inh2 inactive, BoNT F protease inactive, BoNT-A LC inh2 inactive and Autofluor counter 22995.
Screening O=C(CN1CCCCC1)Nc1cccc(Oc2ccccc2)c1 returned Anthrax LF inh2 inactive, BoNT F protease inactive, BoNT-A LC inh2 inactive and Autofluor counter 23011.
Cc1ccc(NC(=S)NNC(=O)CCn2cc(C)cn2)cc1 was read as Anthrax LF inh2 inactive, BoNT F protease inactive, BoNT-A LC inh2 inactive and Autofluor counter 20267.
COC(=O)c1ccc(CO/N=C(\NC(C)=O)c2nonc2NC(C)=O)cc1 was read as Anthrax LF inh2 inactive, BoNT F protease inactive, BoNT-A LC inh2 inactive and Autofluor counter inactive.
CCCCNS(=O)(=O)c1ccc(OC)c2ncccc12 was read as Anthrax LF inh2 inactive, BoNT F protease inactive, BoNT-A LC inh2 inconclusive and Autofluor counter 19492.
For COc1cc(OC)cc(C(=O)NC(=S)NCCc2ccccc2)c1 the results were Anthrax LF inh2 inactive, BoNT F protease inactive, BoNT-A LC inh2 inactive and Autofluor counter 22614.
O=C(CCCC(=O)OCC(Cl)=C(Cl)Cl)Nc1cccc(F)c1 was read as Anthrax LF inh2 inactive, BoNT F protease inactive, BoNT-A LC inh2 inactive and Autofluor counter 22287.
COc1ccccc1N(CC(=O)NC(C)(C)C)C(=O)Cn1nnc(-c2ccc(C)o2)n1 was read as Anthrax LF inh2 inactive, BoNT F protease inactive, BoNT-A LC inh2 inactive and Autofluor counter inactive.
Screening COc1ccc(-c2nnc3sc(-c4ccccc4OC)nn23)cc1 returned Anthrax LF inh2 inactive, BoNT F protease inactive, BoNT-A LC inh2 inactive and Autofluor counter inactive.
For COc1ccc(OC)c(C(=O)CSc2nccc(-c3ccc(Br)cc3)n2)c1 the results were Anthrax LF inh2 inactive, BoNT F protease inactive, BoNT-A LC inh2 inactive and Autofluor counter inactive.
Screening COc1ccc(C)cc1NC(=O)C(=O)NCc1ccncc1 returned Anthrax LF inh2 inactive, BoNT F protease inactive, BoNT-A LC inh2 inactive and Autofluor counter inactive.
`CCOc1ccc(OCCOC(=O)C2CCN(S(=O)(=O)c3ccc(C)c(C)c3)CC2)cc1` gave Anthrax LF inh2 inactive, BoNT F protease inactive, BoNT-A LC inh2 inactive and Autofluor counter inactive.
`CCCS(=O)(=O)NC(=O)C1(C)CCN(C(=O)c2ccc(OC(F)F)cc2)C1` (stereo not drawn) gave Anthrax LF inh2 inactive, BoNT F protease inactive, BoNT-A LC inh2 inactive and Autofluor counter inactive.
For Cc1ccccc1-c1nc(CN2CCC(C(=O)NCCCN3CCOCC3)CC2)c(C)o1 the results were Anthrax LF inh2 inactive, BoNT F protease inactive, BoNT-A LC inh2 inconclusive and Autofluor counter 26327.
CN(CC(=O)Nc1c(Cl)cccc1Cl)C(=O)Cc1ccc(S(=O)(=O)N2CCOCC2)s1 was read as Anthrax LF inh2 inactive, BoNT F protease inactive, BoNT-A LC inh2 inactive and Autofluor counter inactive.
`CN(/N=C/c1ccncc1)c1cnn(-c2ccc(F)c(Cl)c2)c(=O)c1Cl` gave Anthrax LF inh2 inactive, BoNT F protease inactive, BoNT-A LC inh2 inactive and Autofluor counter 20433.
Screening Cc1nn(Cc2ccccc2)c(C)c1NC(=O)c1cc(-c2ccc3c(c2)OCO3)on1 returned Anthrax LF inh2 inactive, BoNT F protease inactive, BoNT-A LC inh2 inconclusive and Autofluor counter 16514.
O=C(Cn1c(-c2ccccc2)noc1=O)Nc1ccc(S(=O)(=O)N2CCOCC2)cc1 was read as Anthrax LF inh2 inactive, BoNT F protease inactive, BoNT-A LC inh2 inactive and Autofluor counter inactive.
Screening NC(=O)c1nnsc1Sc1c(C(N)=O)nnn1-c1cccc(N)c1 returned Anthrax LF inh2 inactive, BoNT F protease inactive, BoNT-A LC inh2 inactive and Autofluor counter inactive.
Screening COc1ccccc1OCCNC(=O)CN1C(=O)NC2(CCCCC2)C1=O returned Anthrax LF inh2 inactive, BoNT F protease inactive, BoNT-A LC inh2 inactive and Autofluor counter inactive.
For Cc1c(/C=C2\NC(=O)NC2=O)c2ccccc2n1C the results were Anthrax LF inh2 inactive, BoNT F protease inactive, BoNT-A LC inh2 inactive and Autofluor counter inactive.
For COC(=O)c1ccccc1NC(=S)NC(=O)CC(C)C the results were Anthrax LF inh2 inactive, BoNT F protease inactive, BoNT-A LC inh2 inactive and Autofluor counter 22351.
For COc1ccc(C2C(C(=O)Nc3cccnc3)=C(C)Nc3nc(-c4cccs4)nn32)cc1 (stereo not drawn) the results were Anthrax LF inh2 inactive, BoNT F protease inactive, BoNT-A LC inh2 inactive and Autofluor counter 21944.
CCN1/C(=C/C(C)=O)Sc2ccc(OC)cc21 was read as Anthrax LF inh2 inactive, BoNT F protease inactive, BoNT-A LC inh2 inactive and Autofluor counter inactive.
CCOC(=O)C1CCCN(C(=O)CC(c2ccccc2)c2ccccc2)C1 (stereo not drawn) was read as Anthrax LF inh2 inactive, BoNT F protease inactive, BoNT-A LC inh2 inactive and Autofluor counter inactive.
For CSc1ccc(S(=O)(=O)NCc2ccc(C)cc2)cc1 the results were Anthrax LF inh2 inactive, BoNT F protease inactive, BoNT-A LC inh2 inactive and Autofluor counter 23510.
`COc1ccc(C(=O)Nc2ccccc2C(=O)N(Cc2ccco2)C(C(N)=O)C(C)C)cc1` (stereo not drawn) gave Anthrax LF inh2 inactive, BoNT F protease inactive, BoNT-A LC inh2 inactive and Autofluor counter 22943.
